Source: PubChem
HTR5A ag ctr = HTR5A agonists in luminescence cell assay, primary screen, counter-screen for OPRM1-OPRD1 heterodimer agonist project, full-deck HTS. 5-hydroxytryptamine receptor 5A (Homo sapiens), P47898. cell-based. activation, % at 9.3 µM. 340,000 tested, 0.61% active; in the data active means activation mostly above about 9.5%, no sharp cut-off; inactive means mostly below about 7.6%
Target sequence (P47898 whole entry, looked up): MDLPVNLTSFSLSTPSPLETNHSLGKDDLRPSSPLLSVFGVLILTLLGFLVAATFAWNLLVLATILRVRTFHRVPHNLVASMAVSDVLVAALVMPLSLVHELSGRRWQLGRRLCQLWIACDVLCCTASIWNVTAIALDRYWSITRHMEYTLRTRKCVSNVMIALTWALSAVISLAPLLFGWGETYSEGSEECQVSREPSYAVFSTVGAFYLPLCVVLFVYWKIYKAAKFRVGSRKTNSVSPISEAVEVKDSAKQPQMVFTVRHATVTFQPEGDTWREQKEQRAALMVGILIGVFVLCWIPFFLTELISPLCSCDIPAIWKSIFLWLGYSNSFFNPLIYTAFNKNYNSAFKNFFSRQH
MOR-DOR ag = agonists of OPRM1-OPRD1 heterodimerization, primary screen, cell-based, luminescence | Mu-type opioid receptor (Homo sapiens) + Delta-type opioid receptor (Homo sapiens), … | cells | activation, % at 9.3 µM | 340,000 tested, 0.3% active | AID 504326, 2011
HTR5A inv ctr = HTR5A inverse agonists in luminescence cell assay, primary screen, counter-screen for OPRM1-OPRD1 heterodimer inverse agonist project, full-deck HTS. AID 504634, 2011. inhibition, % at 9.3 µM. 340,000 tested, 0.083% active. 5-hydroxytryptamine receptor 5A (Homo sapiens), P47898. HTR5A cell line, inverse agonism; in the data active means inhibition mostly above about 23%, no sharp cut-off; inactive means mostly below about 18%
OPRM1-OPRD1 inv = inverse agonists of MOR-DOR heterodimerization, primary screen, cell-based, luminescence | Mu-type opioid receptor (Homo sapiens) + Delta-type opioid receptor (Homo sapiens), … | 340,000 tested, 0.21% active | cell-based MOR-DOR heterodimer luminescence, inverse agonism | inhibition, % at 9.3 µM; in the data active means inhibition above about 22%, passing the limit was not always enough
MOR-DOR ag conf = agonists of MOR-DOR heterodimerization, confirmation, cell-based, luminescence; shares compounds with MOR-DOR ag; cells, luminescence complementation; activation, % at 9.3 µM; 830 tested, 45% active; AID 504904, 2011
HTR5A ag ctr2 = HTR5A agonists in cells, counter-screen for OPRM1-OPRD1 heterodimer agonist project, cell-based, luminescence. 830 tested, 8% active. HTR5A agonist counterscreen. activation, % at 9.3 µM. AID 504905, 2011. shares compounds with MOR-DOR ag; in the data active means activation above about 17%
Large screens that a line does not name were inactive (follow-up assays come after a bar, where shown). Rows were chosen to be rich in hits. Some 1.1% of all compounds tested hit in one or more screens of this group. Unless noted, no stated cut-off is given here; in the data, active means activation above about 18%; inactive means the rest.

O=C1OC(NCc2cccnc2)(c2ccc(Cl)cc2)c2ccccc21 (stereo not given)	none
Cc1ccc2sc(N(CCCN(C)C)C(=O)c3ccc(S(=O)(=O)N(C)Cc4ccccc4)cc3)nc2c1C	MOR-DOR ag 40 | MOR-DOR ag conf inactive | HTR5A ag ctr2 inactive
Cc1ccc(NC(=O)c2nnn(CC(=O)Nc3ccc4c(c3)OCO4)c2N)cc1C	MOR-DOR ag 23 | MOR-DOR ag conf inactive | HTR5A ag ctr2 inactive
C/C(=N\NS(=O)(=O)c1ccc(Cl)c([N+](=O)[O-])c1)c1cc2ccccc2o1	none
O=C(C[n+]1cnn(CC(=O)c2ccc(Cl)cc2Cl)c1)c1ccc([N+](=O)[O-])cc1	MOR-DOR ag 54 | MOR-DOR ag conf inactive | HTR5A ag ctr2 inactive
COc1ccc(C2CC(c3ccc(Br)cc3)=NN2C(=O)CSC2=NCCS2)cc1 (stereo not given)	MOR-DOR ag 102 | MOR-DOR ag conf inactive | HTR5A ag ctr2 inactive
O=C(CN1CCN(c2ccc(F)cc2)CC1)Nc1ccccc1[N+](=O)[O-]	none
CN(C)CCCN(C(=O)c1ccc(S(=O)(=O)N2CCCCCC2)cc1)c1nc2ccc(F)cc2s1	MOR-DOR ag 155 | MOR-DOR ag conf inactive | HTR5A ag ctr2 inactive
Cc1cc(C)cc(NC(=O)Cn2nnc(C(=O)NCc3ccccc3Cl)c2N)c1	MOR-DOR ag 25 | MOR-DOR ag conf inactive | HTR5A ag ctr2 inactive
O=C(NCCc1c[nH]c2ccc(Cl)cc12)c1cccnc1	none
CCn1nc(NC(=O)C(C)C)c2cc3cccc(C)c3nc21	HTR5A ag ctr 11
C/C(CC(=O)Nc1ccc(N(C)C)cc1)=N\NC(=O)c1ccccn1	none
O=S(=O)(NCc1ccccc1)c1ccc(S(=O)(=O)N2CCCCC2)cc1	none
COc1ccc(C2CC(c3ccc(OC)cc3)n3nc(NC(=O)c4cccs4)nc3N2)cc1 (stereo not given)	MOR-DOR ag 26 | MOR-DOR ag conf 48 | HTR5A ag ctr2 inactive
Cc1cc(C)cc(NC(=O)Cn2nnc(C(=O)NCCc3ccccc3)c2N)c1	MOR-DOR ag 21 | MOR-DOR ag conf inactive | HTR5A ag ctr2 inactive
CC(Nc1c([N+](=O)[O-])c(=O)oc2ccccc12)c1ccccc1 (stereo not given)	none
COC(=O)c1sc(S(=O)(=O)N2CCN(c3ccccc3F)CC2)c(C(=O)OC)c1C	none
Cc1ccc2sc(N(CCCN(C)C)C(=O)c3ccc(S(=O)(=O)N(C)C)cc3)nc2c1C	none
CC(C)c1ccc(S(=O)(=O)Nc2ccc(SC(F)F)cc2)cc1	MOR-DOR ag 18 | MOR-DOR ag conf inactive | HTR5A ag ctr2 inactive
CCC(C)NS(=O)(=O)c1ccc(OCC(=O)NCc2ccc(OC)cc2)cc1 (stereo not given)	none
CN(C)CCCN(C(=O)c1ccc(S(=O)(=O)N2CCc3ccccc3C2)cc1)c1nc2c(F)cc(F)cc2s1	MOR-DOR ag 341 | MOR-DOR ag conf 396 | HTR5A ag ctr2 inactive
Cc1ccc(C(NC(=O)Nc2ccccn2)C(Cl)(Cl)Cl)cc1F (stereo not given)	HTR5A ag ctr 12
CSc1ccc(C(=O)NCC(c2ccco2)N(C)C)cc1[N+](=O)[O-] (stereo not given)	MOR-DOR ag 251 | MOR-DOR ag conf 242 | HTR5A ag ctr2 inactive
Cc1ccc(C(=O)CNc2ccccc2C)cc1	none
CCCc1cc(=O)oc2cc(OCC(=O)NCCc3ccc(S(N)(=O)=O)cc3)ccc12	none
COc1cc(COC(=O)c2cnc(C)cn2)c(OC)cc1Br	none
Cc1ccc(OCC(=O)N(C)CC(=O)Nc2ccc(F)cc2)c([N+](=O)[O-])n1	none
Cc1ccc(NC(=O)CN2C(=O)NC(C)(c3ccccc3)C2=O)c(C)c1 (stereo not given)	none
Cc1ccc2sc(N(CCCN(C)C)C(=O)c3ccc(S(=O)(=O)N4CCc5ccccc5C4)cc3)nc2c1C	MOR-DOR ag 21 | MOR-DOR ag conf inactive | HTR5A ag ctr2 inactive
CCOc1ccc(Oc2ccccc2NC(=O)CN2C(=O)NC3(CCCC3)C2=O)cc1	none
Cc1ccc(S(=O)(=O)N2CCN(C(=O)CCCN3C(=O)NC4(CCCC4)C3=O)CC2)cc1C	none
O=C1C=C(NCCc2cc(Br)c(O)c(Br)c2)C(=O)c2ncccc21	MOR-DOR ag 36 | MOR-DOR ag conf inactive | HTR5A ag ctr2 inactive
CN(C)C(CNC(=O)c1ccc2ccccc2c1)c1ccco1 (stereo not given)	MOR-DOR ag 30 | MOR-DOR ag conf 33 | HTR5A ag ctr2 inactive
O=c1cc(CN2CCN(S(=O)(=O)c3ccccc3)CC2)nc2ccc(Cl)cn12	none
CSc1ccccc1NC(=O)COC(=O)Cc1ccsc1	none
O=C(Cn1cnc([N+](=O)[O-])c1)c1ccc(Cl)cc1	none
Cc1cc(C)cc(N(CCC#N)C(=O)CSC2=Nc3ccccc3C3CC=NN23)c1 (stereo not given)	HTR5A ag ctr 12
CCN(Cc1ccccc1)S(=O)(=O)c1ccc(C(=O)N(CCCN(C)C)c2nc3c(F)cccc3s2)cc1	MOR-DOR ag 144 | MOR-DOR ag conf 26 | HTR5A ag ctr2 inactive
CC(=O)Nc1ccc(CN2CCCC(CO)(Cc3ccccc3C)C2)cc1 (stereo not given)	MOR-DOR ag 49 | MOR-DOR ag conf inactive | HTR5A ag ctr2 inactive
CC(=O)CSc1ccc(-c2nc3cc(C)c(C)cc3[nH]2)cn1	MOR-DOR ag 47 | MOR-DOR ag conf 32 | HTR5A ag ctr2 inactive
C[C@H](NC(=O)c1ccccc1Cl)C(=O)OCC(=O)NNC(=O)c1cccs1	none
Cc1ccc(NC(=O)Cn2nnc(C(=O)Nc3ccc(C)c(C)c3)c2N)cc1	none
CC(C)c1ccc(-c2nnn(CCC#N)n2)cc1	none
CN(C)C(CNC(=O)c1oc2ccccc2c1CSc1ncn[nH]1)c1ccco1 (stereo not given)	MOR-DOR ag 21 | MOR-DOR ag conf 30 | HTR5A ag ctr2 inactive
CCOC(=O)C1=C(C)N(C)C(=S)NC1c1cccc(Cl)c1Cl (stereo not given)	HTR5A ag ctr 10
COc1ccc(C)cc1NC(=O)CN1CCN(S(=O)(=O)c2ccc(Cl)cc2)CC1	none
COc1cc(C)ccc1OCCOCCOc1cccc2ccc(C)nc12	HTR5A ag ctr 8.7
CC(=O)NC(CC(=O)NCC(c1ccco1)N(C)C)c1ccccc1 (stereo not given)	MOR-DOR ag 195 | MOR-DOR ag conf 226 | HTR5A ag ctr2 inactive
O=C(NCc1ccco1)c1cc2n(n1)C(C(F)(F)F)CC(c1ccc(Br)cc1)N2 (stereo not given)	MOR-DOR ag 19 | MOR-DOR ag conf inactive | HTR5A ag ctr2 inactive
CC(OC(=O)CC1Sc2ccccc2NC1=O)C(=O)NC1CCCC1 (stereo not given)	none
